# Laboratory results published in PubChem BioAssay.
# Active and inactive are the calls of the source.
# Tests used:
# [1] = compounds binding Alexa647 anti-His antibody – biochemical, small-molecule microarray, 635 nm fluorescence, artefact control for SMM control protein annotation, primary screen (AID 1128); details: higher = more signal;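 further: score merges feature fluorescence with signal-to-noise for each printed compound spot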
# [2] = system: Human papillomavirus type 1a E7 protein (residues 1-88); assay: HPV1a E7 small-molecule binders, primary screen, biochemical, small-molecule microarray, residues 1-88, 635 nm (AID 1129); details: small-molecule microarray binding, fluorescence 635 nm; higher = more signal
# [3] = molecular target: Focal adhesion kinase 1 (Homo sapiens) (UniProt Q05397); assay: PTK2 protein binding on printed compound slides – biochemical, small-molecule microarray, 635/667 nm fluorescence, BSA, DTT, primary screen (AID 1130); details: 635 nm fluorescence, higher = more signal;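 further: composite of spot emission at 667 nm and signal to noise over triplicate slides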
# [4] = system: Fibrinogen (Alexa647-labelled); assay: Alexa647-fibrinogen binding to printed small molecules – biochemical, small-molecule microarray, 635/667 nm fluorescence, artefact control for SMM control-protein annotation, profiling panel (AID 1131); details: fibrinogen-A647 binding fluorescence, higher = more signal;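 further: z-score merges 667 nm fluorescence with per-spot signal-to-noise over triplicate slides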
# [5] = molecular target: Follistatin (Homo sapiens) (UniProt P19883); assay: FST protein binding to printed compounds – biochemical, small-molecule microarray, 635/667 nm fluorescence, primary screen (AID 1132); details: 635 nm fluorescence, higher = more signal
# [6] = molecular target: Fibroblast growth factor 2 (Homo sapiens) (UniProt P09038); assay: basic fibroblast growth factor binding to printed compounds – biochemical, small-molecule microarray, 635/667 nm fluorescence, primary screen (AID 1133); details: FGF2, fluorescence 635/667, higher = more signal
# [7] = JC-1 mitochondrial potential readout, lung cancer cells – cell-based, A549, JC-1 fluorescence, basal, 24 h, 100 nL, profiling panel (AID 1138); details: higher = more signal;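 further: A549 lung adenocarcinoma cells under basal conditions with no added stimulus; test concentration not given here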
# Lefty1 = Lefty1 protein binding to printed compounds – biochemical, small-molecule microarray, 635/667 nm fluorescence, primary screen (AID 1139); details: fluorescence 635/667, higher = more signal
# [8] = system: wheat germ agglutinin (Triticum aestivum), Alexa647-labelled; assay: Alexa647-WGA lectin binding to printed small molecules – biochemical, small-molecule microarray, 635/667 nm fluorescence, artefact control for SMM control-protein annotation, profiling panel (AID 1140); details: WGA-A647 binding, 635 nm fluorescence, higher = more signal;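 further: score merges 667 nm feature emission with signal to noise over triplicate slides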
# [9] = molecular target: Luciferin 4-monooxygenase (Photinus pyralis) (UniProt P08659); assay: inhibition of purified Photinus pyralis luciferase – biochemical, luminescence, purified enzyme, 2006 set, primary screen (AID 1141); details: purified firefly luciferase, SteadyGlo luminescence, 30 min; higher = more signal, called active from +8 up or from −8 down;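 further: cell-free assay with purified firefly luciferase at 100 ng per well in PBS; test concentration not given here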
# Sequence of Luciferin 4-monooxygenase (Photinus pyralis) (P08659 whole entry, looked up): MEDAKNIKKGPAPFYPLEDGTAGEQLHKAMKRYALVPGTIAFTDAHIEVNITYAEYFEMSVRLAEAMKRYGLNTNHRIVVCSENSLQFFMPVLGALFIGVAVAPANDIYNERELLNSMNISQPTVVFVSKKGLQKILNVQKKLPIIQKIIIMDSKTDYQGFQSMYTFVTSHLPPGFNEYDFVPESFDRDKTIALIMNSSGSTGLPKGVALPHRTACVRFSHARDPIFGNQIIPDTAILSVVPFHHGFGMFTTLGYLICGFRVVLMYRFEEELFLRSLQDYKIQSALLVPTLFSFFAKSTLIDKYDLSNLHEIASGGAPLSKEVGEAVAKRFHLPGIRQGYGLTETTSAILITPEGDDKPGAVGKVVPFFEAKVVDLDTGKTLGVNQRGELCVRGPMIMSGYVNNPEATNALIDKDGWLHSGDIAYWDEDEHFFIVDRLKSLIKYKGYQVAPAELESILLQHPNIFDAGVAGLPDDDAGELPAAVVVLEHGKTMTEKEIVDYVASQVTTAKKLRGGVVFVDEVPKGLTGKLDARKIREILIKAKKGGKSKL
# Sequence of Focal adhesion kinase 1 (Homo sapiens) (Q05397 whole entry, looked up): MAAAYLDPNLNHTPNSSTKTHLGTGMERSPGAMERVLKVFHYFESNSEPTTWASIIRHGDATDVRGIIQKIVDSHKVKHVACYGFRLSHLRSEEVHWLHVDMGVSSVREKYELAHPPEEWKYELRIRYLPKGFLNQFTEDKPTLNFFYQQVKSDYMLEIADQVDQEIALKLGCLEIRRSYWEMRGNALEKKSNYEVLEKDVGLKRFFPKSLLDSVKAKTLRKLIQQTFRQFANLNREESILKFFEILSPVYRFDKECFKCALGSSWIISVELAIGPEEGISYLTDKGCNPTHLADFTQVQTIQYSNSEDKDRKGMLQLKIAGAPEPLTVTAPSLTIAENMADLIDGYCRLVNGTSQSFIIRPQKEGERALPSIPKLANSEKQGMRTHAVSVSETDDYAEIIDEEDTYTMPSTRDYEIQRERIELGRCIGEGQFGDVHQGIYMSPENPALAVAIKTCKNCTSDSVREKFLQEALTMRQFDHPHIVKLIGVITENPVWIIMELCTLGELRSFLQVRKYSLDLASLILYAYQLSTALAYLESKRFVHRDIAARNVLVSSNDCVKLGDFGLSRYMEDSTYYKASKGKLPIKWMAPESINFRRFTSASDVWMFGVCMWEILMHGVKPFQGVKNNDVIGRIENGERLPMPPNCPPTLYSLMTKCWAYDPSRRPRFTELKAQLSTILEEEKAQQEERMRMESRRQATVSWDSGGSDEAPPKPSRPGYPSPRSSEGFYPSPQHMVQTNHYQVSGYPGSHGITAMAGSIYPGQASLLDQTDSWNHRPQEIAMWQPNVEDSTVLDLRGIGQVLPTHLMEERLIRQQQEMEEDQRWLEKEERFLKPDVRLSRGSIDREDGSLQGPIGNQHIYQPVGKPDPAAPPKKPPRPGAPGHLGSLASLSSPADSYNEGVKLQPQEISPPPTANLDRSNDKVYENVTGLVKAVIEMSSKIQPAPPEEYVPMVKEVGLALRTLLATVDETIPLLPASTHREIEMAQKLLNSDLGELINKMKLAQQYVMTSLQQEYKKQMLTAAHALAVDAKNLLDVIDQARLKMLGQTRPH
# Sequence of Fibroblast growth factor 2 (Homo sapiens) (P09038 whole entry, looked up): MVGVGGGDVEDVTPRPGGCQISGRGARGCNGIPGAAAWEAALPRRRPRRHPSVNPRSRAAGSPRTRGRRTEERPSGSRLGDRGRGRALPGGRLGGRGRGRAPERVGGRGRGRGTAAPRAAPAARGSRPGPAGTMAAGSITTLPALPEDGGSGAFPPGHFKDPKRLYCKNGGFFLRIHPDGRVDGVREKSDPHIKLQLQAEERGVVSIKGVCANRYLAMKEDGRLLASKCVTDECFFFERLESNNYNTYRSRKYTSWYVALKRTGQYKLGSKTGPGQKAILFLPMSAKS
# Sequence of Follistatin (Homo sapiens) (P19883 whole entry, looked up): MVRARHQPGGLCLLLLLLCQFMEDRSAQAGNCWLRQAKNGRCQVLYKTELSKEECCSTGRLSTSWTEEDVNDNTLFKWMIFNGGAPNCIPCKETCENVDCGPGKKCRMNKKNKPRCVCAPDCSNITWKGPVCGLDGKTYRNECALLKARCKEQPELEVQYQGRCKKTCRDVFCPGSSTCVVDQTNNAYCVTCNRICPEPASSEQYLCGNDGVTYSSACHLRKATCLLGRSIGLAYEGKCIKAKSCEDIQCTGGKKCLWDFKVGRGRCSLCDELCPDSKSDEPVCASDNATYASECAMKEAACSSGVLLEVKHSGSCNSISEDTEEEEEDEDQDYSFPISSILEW
Structure (SMILES),composite z-score [1],composite z-score [2],composite z-score [3],composite z-score [4],composite z-score [5],composite z-score [6],z-score [7],composite z-score (Lefty1),composite z-score [8],z-score [9]
[N-]=[N+]=NCc1ccccc1C[C@]1(C(=O)O)N=C(c2ccc(OCCCO)cc2)O[C@H]1c1ccccc1CN=[N+]=[N-],1.25,1.03,0.378,1.02,0.879,0.157,0.0653,-0.8,1.08,-1.49 (inactive)
CC(C)(C)N1CC=CC23O[C@@H]4/C=C\CCCOC(=O)C4[C@H]2C(=O)N(CCO)[C@@H]3C1=O (stereo not given in full),0.543,0.193,0.19,-0.233,-0.993,-0.57,-0.913,-0.86,0.0851,0.885 (inactive)
[N-]=[N+]=Nc1ccccc1C[C@]1(C(=O)NCCN2CCOCC2)N=C(c2ccc(OCCCO)cc2)O[C@H]1c1ccccc1,1.34,1.27,0.903,0.952,1.29,0.877,0.273,-0.246,0.309,-0.683 (inactive)
COC(=O)[C@@]1(Cc2ccc(OC)cc2)[C@H]2c3cc(C(=O)N4CCCC4)n(Cc4cc(F)cc5c4OCOC5)c3C[C@H]2CN1C(=O)c1ccccc1,-0.642,1.2,0.993,-0.18,0.0448,-0.873,0.64,-0.394,0.0908,0.0222 (inactive)
CO[C@H]1O[C@H](CO)[C@@H](OC(=O)Nc2ccc3c(c2)OCO3)[C@H](OC(=O)Nc2ccccc2)[C@H]1OC(=O)Nc1ccccc1,1.77,1.28,0.927,0.995,1.32,0.924,-0.925,1.29,0.928,-0.546 (inactive)
O=C1c2ccccc2[C@@]2(Cc3ccccc3N(Cc3ccccc3)C2=O)[C@H](c2ccc(CO)cc2)N1C1CCCCC1,0.386,0.174,0.117,-0.0673,1.02,0.736,-0.191,0.483,0.0291,0.378 (inactive)
CC(C)N1C(=O)c2ccccc2[C@@H](C(=O)NCCCN(C)C)[C@@H]1c1ccc(CO)cc1,0.0674,-0.163,1.13,-0.305,-0.631,-0.521,-0.864,-1.12,0.705,0.571 (inactive)
COCCOC(=O)N1C(=O)[C@@]2(c3cc(C#CCNC(N)=O)ccc31)[C@H](c1ccc(O)cc1)N1[C@H](c3ccccc3)[C@H](c3ccccc3)OC(=O)[C@H]1[C@@H]2C(=O)NC[C@H](O)c1ccccc1,-0.49,0.802,-0.133,0.793,1.34,1.19,-1.05,1.13,0.69,0.0103 (inactive)
O=C1OCCC/C=C\[C@H]2OC34C=CCN(Cn5nnc6ccccc65)C(=O)[C@H]3N(CCCCCO)C(=O)[C@@H]4C12 (stereo not given in full),0.123,-0.654,-0.43,-1.02,-0.31,-1.16,0.248,-0.204,-1.03,0.786 (inactive)
O=C1C2C=CC(C(O)c3ccc(F)cc3)N(Nc3ccccc3)C2C(=O)N1c1ccccc1 (stereo not given),1.33,1.22,0.734,0.266,-0.143,-0.762,-0.101,-0.233,0.684,0.165 (inactive)
O=C1O[C@H](c2ccccc2)[C@H](c2ccccc2)N2[C@H]1[C@@H](C(=O)O)[C@]1(C(=O)Nc3ccc(C#CC4(O)CCCCCC4)cc31)[C@H]2c1ccc(OCCO)cc1,1.5,1.25,0.115,0.979,0.196,-0.333,-1.42,0.473,0.942,-2.75 (inactive)
COc1ccc(C(O)C2C=CC3C(=O)N(c4ccccc4)C(=O)C3N2Nc2ccc([N+](=O)[O-])cc2)cc1OCc1ccccc1 (stereo not given),1.71,1.2,0.315,0.995,0.508,0.156,0.41,-0.29,1.45,1.42 (inactive)
CCOC(=O)C[C@H]1[C@H](OC(=O)Cc2ccc3c(c2)OCO3)[C@@H](NC(=O)C2CCCCC2)c2cc(OCCCO)ccc2N1C(=O)Cc1ccc(OC)cc1,0.135,0.807,0.673,0.66,0.139,0.221,2.5,0.333,0.0679,-1.27 (inactive)
Cc1ccc([C@H]2C(C(=O)O)=C[C@@H](C)N2S(=O)(=O)c2ccc(C)cc2)cc1,1.72,1.14,1.96,-1.29,-0.742,-1.16,-0.321,-1.15,1.32,0.467 (inactive)
CC(C)(C)OC(=O)CC[C@@]1(C(=O)NCCN2CCOCC2)N=C(c2ccc(OCCCO)cc2)O[C@@H]1c1ccccc1,1.37,1.19,0.111,1.01,1.28,0.695,1.59,0.499,1.22,-1.66 (inactive)
O=C(OCCF)C1=CCC(c2cccc(Cl)c2)O1 (stereo not given),0.1,0.628,0.475,-0.137,0.134,-0.211,-0.218,-0.217,0.177,0.08 (inactive)
CCCCC=C[C@@H](NC(=O)c1ccc(C(=O)OC)cc1)c1ccccc1,0.59,1.05,0.694,0.875,0.293,0.0889,0.769,0.335,0.658,1.73 (inactive)
C=C[C@@H](COC(C)=O)N(Cc1ccc([N+](=O)[O-])cc1)S(=O)(=O)c1ccc(Br)cc1,1.6,1.17,0.079,0.958,0.631,0.54,1.6,0.321,1.09,-1.19 (inactive)
O=C/C=C/c1ccc(Cl)cc1,-0.318,-1.36,-0.195,-0.991,-0.329,-0.236,2.19,-0.283,-0.488,-0.712 (inactive)
C[C@]1(C(=O)NCc2ccccc2)c2ccccc2C(=O)N(Cc2cc(F)cc(C(F)(F)F)c2)[C@H]1c1ccc(CO)cc1,0.84,-0.184,-0.349,-0.582,-1.13,-0.278,0.916,-1.14,-0.566,0.585 (inactive)
COCCOC(=O)N1C(=O)[C@@]2(c3cc(C#CC4=CCCCC4)ccc31)[C@H](C(=O)N1CCc3cc(OC)c(OC)cc3C1)[C@H]1C(=O)O[C@H](c3ccccc3)[C@H](c3ccccc3)N1[C@@H]2c1ccccc1OCCO,-0.13,0.487,-0.106,0.061,1.29,1.66,-1.11,1,0.747,-1.62 (inactive)
C[C@]1(C(=O)NCc2ccccc2)c2ccccc2C(=O)N(Cc2ccc(OC(F)(F)F)cc2)[C@H]1c1ccc(CO)cc1,1.71,1.02,0.549,-0.38,0.49,-0.186,1.27,-0.111,-0.403,0.882 (inactive)
N#Cc1ccc(NN2C(C(O)c3ccc([N+](=O)[O-])cc3)C=CC3C(=O)N(c4ccccc4)C(=O)C32)cc1 (stereo not given),0.728,1.24,0.943,0.619,0.717,-0.0956,-0.257,-0.269,0.998,0.843 (inactive)
CC(C)N1C(=O)[C@@]2(c3ccc([N+](=O)[O-])cc3)CC(=O)N(CC34CC5CC(CC(C5)C3)C4)[C@@H]2c2ccc(CO)cc21,-0.193,-1.05,-0.553,-1.1,0.0163,-0.934,0.58,0.0347,1.23,-0.322 (inactive)
Cc1ccc(S[C@]2(C(=O)NCC(C)C)CC(=O)N(Cc3ccccc3)[C@@H]2c2ccc(CO)cc2I)cc1,1.38,0.904,0.139,0.312,1.27,0.564,1.03,0.536,0.503,-0.56 (inactive)
